MKP-1 inh – MKP-1 phosphatase inhibitors, primary screen, biochemical, in vitro | AID 374, 2006 | recombinant MKP-1, OMFP hydrolysis fluorescence | inhibition, %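 (compounds tested at a single concentration somewhere between 10 and 100 µM)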 | Dual specificity protein phosphatase 1 (Homo sapiens), P28562 | 65,000 tested, 0.15% active;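 active = inhibition above about 50%, limit read from the data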
Target sequence (P28562 whole entry, looked up): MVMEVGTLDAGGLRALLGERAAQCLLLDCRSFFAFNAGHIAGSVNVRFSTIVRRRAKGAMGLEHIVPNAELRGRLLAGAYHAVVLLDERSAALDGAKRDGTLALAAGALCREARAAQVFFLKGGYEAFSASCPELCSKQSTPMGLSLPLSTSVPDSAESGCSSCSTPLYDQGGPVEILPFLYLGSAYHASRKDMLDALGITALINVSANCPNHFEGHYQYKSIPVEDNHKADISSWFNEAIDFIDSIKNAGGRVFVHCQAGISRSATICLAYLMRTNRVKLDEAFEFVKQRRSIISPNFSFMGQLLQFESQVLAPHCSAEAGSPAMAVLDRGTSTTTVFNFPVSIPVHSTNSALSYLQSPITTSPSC
PLAP activator – PLAP enzyme activators, biochemical, luminescence, HTS; Alkaline phosphatase, placental type (Homo sapiens), P05187; 96,000 tested, 1.2% active; purified PLAP enzyme, luminescent substrate read-out; stronger effect = higher value; activation fold at 20 µM; in the data active = activation fold above about 2
Hsp90 block – tumor Hsp90 inhibitors, primary screen, cell lysate, fluorescence polarization, NCI-N417 lysate. Cy3B-geldanamycin FP displacement. AID 429, 2006. inhibition, % at 30 µM. 64,000 tested, 0.35% active;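 active = inhibition above 50%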
HePTP inhibitor – inhibitors of human HePTP phosphatase, primary screen, biochemical, absorbance, leukemia target; Tyrosine-protein phosphatase non-receptor type 7 (Homo sapiens), P35236; recombinant HePTP phosphatase activity, OD absorbance; inhibition, % at 20 µM; 110,000 tested, 0.64% active; in the data active = inhibition above about 50%
TNAP act mid DEA – human TNAP enzyme activators, primary screen, biochemical, luminescent, intermediate phosphate acceptor level. Alkaline phosphatase, tissue-nonspecific isozyme (Homo sapiens), P05186. purified TNAP, CDP-star luminescence, 100 mM DEA, 30 min; stronger effect = higher value; scale: 0 levamisole-inhibited, 1 vehicle-only enzyme. activation factor at 20 µM. 64,000 tested, under 10 active;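 active = activation factor of at least 2 at 20 µM, relative to controls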
Cdc25B inh – inhibitors of Cdc25B phosphatase catalytic domain, primary screen, biochemical, OMFP fluorescence; inhibition, %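 (compounds tested at 10 µM final in the well)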; M-phase inducer phosphatase 2 (Homo sapiens), P30305; recombinant Cdc25B, OMFP fluorescence Ex485/Em525; 65,000 tested, 0.1% active; in the data active = inhibition above about 50%
Numbers stand for hits. A selection: hits, their analogues and other compounds. The true share with any hit is near 1.5%.

What do the screens show for `C/C(=N\NC(=O)C1COc2ccccc2O1)c1ccc(C)o1` (centres undefined)?
PLAP activator: 2

What do the screens show for `Cc1cc(Cl)ccc1OCC(N)=O`?
HePTP inhibitor: inactive

What do the screens show for `NC(=O)c1cc(N2C(=O)C=CC2=O)ccc1Cl`?
PLAP activator: inactive

What do the screens show for `CC1=C(C(=O)Nc2ccc(Cl)cc2)C(c2ccc([N+](=O)[O-])cc2)NC(=O)N1` (centres undefined)?
HePTP inhibitor: inactive

What do the screens show for `O=C(Nc1ccc(F)c([N+](=O)[O-])c1)c1ccc2ccccc2c1`?
HePTP inhibitor: inactive

How did Cc1cccc(NC(=S)NNC(=O)c2sccc2C)c1 do in these assays?
PLAP activator: 2.1

How did COc1ccc(NC(=O)c2cc3c(-c4ccc(OC)c(OC)c4)nn(C)c3s2)cc1OC do in these assays?
PLAP activator: 2.3

How did Cc1ccc2c(C)nc(Nc3nc(CSc4nnnn4-c4ccccc4)cc(=O)[nH]3)nc2c1 do in these assays?
MKP-1 inh: inactive; PLAP activator: 2.2; Hsp90 block: inactive; HePTP inhibitor: inactive; TNAP act mid DEA: inactive; Cdc25B inh: inactive

Results for COCCN(C(=O)Cc1cccs1)C(C(=O)NCc1ccc(OC)cc1)c1ccc(C(C)C)cc1 (centres undefined) ?
PLAP activator: 2.6

What do the screens show for `CCC1=NN2C(=N)/C(=C/c3ccc(OCc4ccc(Br)cc4)c(OC)c3)C(=O)N=C2S1`?
HePTP inhibitor: 101

Results for COc1cc(/C=C(\C#N)C(=O)c2ccc(O)c(O)c2)cc(I)c1O ?
Hsp90 block: 72.6

How did CCN(CC)c1ccc(/C=N/N2C(=O)c3ccccc3C2=O)cc1 do in these assays?
HePTP inhibitor: 102.2

How did CCCc1nc2ccccc2c(=O)n1/N=C/c1c(C)[nH]n(-c2ccc(C)cc2)c1=O do in these assays?
MKP-1 inh: inactive; PLAP activator: 2.1; Hsp90 block: inactive; HePTP inhibitor: inactive; TNAP act mid DEA: inactive; Cdc25B inh: inactive

What do the screens show for `C/C(=N/OCC(=O)Nc1oc(-c2ccccc2)c(-c2ccccc2)c1C#N)c1cccs1`?
HePTP inhibitor: inactive

Results for CCOC(=O)c1c(-c2ccccc2)oc2ccc(OCC(=O)c3ccc(OC)cc3)cc12 ?
HePTP inhibitor: inactive

How did CCCNc1ncnc2nc[nH]c12 do in these assays?
MKP-1 inh: inactive; PLAP activator: inactive; Hsp90 block: inactive; HePTP inhibitor: inactive; TNAP act mid DEA: inactive; Cdc25B inh: inactive

What do the screens show for `Cc1ccc(C(=O)NC(=S)NCCCN2CCOCC2)cc1`?
HePTP inhibitor: 103.4

How did CC(=O)C1=C(O)C(=O)N(CCN(C)C)C1c1ccc(C(C)C)cc1 (centres undefined) do in these assays?
HePTP inhibitor: inactive

What do the screens show for `Cc1cc(C)nc(NC2=NCC(=O)N2c2ccccc2)n1`?
MKP-1 inh: inactive; PLAP activator: 2.4; Hsp90 block: inactive; HePTP inhibitor: inactive; TNAP act mid DEA: inactive; Cdc25B inh: inactive

How did COc1ccc(C(=O)Nc2ccc3c4c(cccc24)CC3)cc1Br do in these assays?
HePTP inhibitor: inactive

What do the screens show for `Cc1ccc(OCC(=O)NNC(=O)c2cccs2)c(C)c1`?
HePTP inhibitor: inactive

What do the screens show for `CCOc1ccc(NC(=O)CNC(=O)c2cn(-c3ccccc3OC)c(=O)c3ccccc23)cc1`?
PLAP activator: 2

Results for CCOC(=O)CNC(=O)CNC(=O)c1ccc(OC)cc1 ?
MKP-1 inh: inactive; PLAP activator: inactive; Hsp90 block: inactive; HePTP inhibitor: inactive; TNAP act mid DEA: inactive; Cdc25B inh: inactive

Results for CCc1c(C#N)c(N)nc(SCC(=O)c2ccc(Cl)c(Cl)c2)c1C#N ?
HePTP inhibitor: inactive

How did CCc1ccccc1NC(=O)CSc1nnc([C@@H]2CCCN2C(=O)OC(C)(C)C)o1 do in these assays?
MKP-1 inh: inactive; PLAP activator: 2.1; Hsp90 block: inactive; HePTP inhibitor: inactive; TNAP act mid DEA: inactive; Cdc25B inh: inactive

What do the screens show for `CC(C)c1ccccc1OCC(=O)Nc1cccc(C(=O)O)c1`?
HePTP inhibitor: inactive

Results for Oc1ccc(Nc2nc(-c3ccc4ccccc4c3)cs2)cc1 ?
PLAP activator: inactive

Results for O=S(=O)(Nc1ccc(-c2nc3ccccc3s2)c(O)c1)c1ccccc1 ?
HePTP inhibitor: inactive

Results for N[C@@H](Cc1ccc(O)c(O)c1)C(=O)O ?
Hsp90 block: inactive

What do the screens show for `CCc1c(C)sc(NC(=O)CCc2ccc(OC)cc2)c1C(=O)OC`?
HePTP inhibitor: 103.7

Results for O=C1NC(=S)S/C1=C\c1ccc(-c2ccc(Cl)c(C(=O)O)c2)o1 ?
HePTP inhibitor: 101

How did COc1ccc(S(=O)(=O)N(C)CC(=O)N2CCC(C(N)=O)CC2)cc1Cl do in these assays?
MKP-1 inh: inactive; PLAP activator: inactive; Hsp90 block: 73; HePTP inhibitor: inactive; TNAP act mid DEA: inactive; Cdc25B inh: inactive

What do the screens show for `CN(CC(=O)NC(=O)NCc1ccco1)Cc1nc2ccccc2c(=O)[nH]1`?
MKP-1 inh: inactive; PLAP activator: 2.3; Hsp90 block: inactive; HePTP inhibitor: inactive; TNAP act mid DEA: inactive; Cdc25B inh: inactive

Results for Cc1cc(C)c2nc3s/c(=C\c4ccc(-c5cc(C)c(C)cc5[N+](=O)[O-])o4)c(=O)n3c2c1 ?
HePTP inhibitor: inactive

Results for COCCn1c(N)c(C(=O)NCC2CCCO2)c2nc3ccccc3nc21 (centres undefined) ?
MKP-1 inh: inactive; PLAP activator: inactive; Hsp90 block: inactive; HePTP inhibitor: inactive; TNAP act mid DEA: inactive; Cdc25B inh: inactive

How did CCN(CC)c1ccc(N2C(=O)/C(=C/c3ccc(C(=O)O)cc3)SC2=S)cc1 do in these assays?
HePTP inhibitor: 103.9

What do the screens show for `Cc1n[nH]c(C)c1CCc1nc2c3ccccc3nc(SCC(=O)Nc3ccccc3F)n2n1`?
PLAP activator: 2.2

What do the screens show for `Cc1cc(Cl)c(S(=O)(=O)NC(C(=O)O)C(C)C)cc1OCC(=O)NC1CCCCC1` (centres undefined)?
PLAP activator: 2
